For some assays here: Entries with a potency or affinity are not part of this list.
Tests used:
Parameters in all cases: scale not given: direction of the effect not stated beside the values
[1] = target: Protein translocase subunit SecA (Escherichia coli (strain K12)) (UniProt P10408); assay: Assay to Identify E. coli SecA ATPase Inhibitors; type: functional; settings: 30 µM
[2] = target: T1, Ubiquitin-activating enzyme e1, putative (Leishmania donovani (strain BPK282A1)) (UniProt E9BSI1); assay: Leishmania donovani Ubiquitin Activating Enzyme (LdE1); type: functional; settings: 30 µM
T1 sequence (whole entry): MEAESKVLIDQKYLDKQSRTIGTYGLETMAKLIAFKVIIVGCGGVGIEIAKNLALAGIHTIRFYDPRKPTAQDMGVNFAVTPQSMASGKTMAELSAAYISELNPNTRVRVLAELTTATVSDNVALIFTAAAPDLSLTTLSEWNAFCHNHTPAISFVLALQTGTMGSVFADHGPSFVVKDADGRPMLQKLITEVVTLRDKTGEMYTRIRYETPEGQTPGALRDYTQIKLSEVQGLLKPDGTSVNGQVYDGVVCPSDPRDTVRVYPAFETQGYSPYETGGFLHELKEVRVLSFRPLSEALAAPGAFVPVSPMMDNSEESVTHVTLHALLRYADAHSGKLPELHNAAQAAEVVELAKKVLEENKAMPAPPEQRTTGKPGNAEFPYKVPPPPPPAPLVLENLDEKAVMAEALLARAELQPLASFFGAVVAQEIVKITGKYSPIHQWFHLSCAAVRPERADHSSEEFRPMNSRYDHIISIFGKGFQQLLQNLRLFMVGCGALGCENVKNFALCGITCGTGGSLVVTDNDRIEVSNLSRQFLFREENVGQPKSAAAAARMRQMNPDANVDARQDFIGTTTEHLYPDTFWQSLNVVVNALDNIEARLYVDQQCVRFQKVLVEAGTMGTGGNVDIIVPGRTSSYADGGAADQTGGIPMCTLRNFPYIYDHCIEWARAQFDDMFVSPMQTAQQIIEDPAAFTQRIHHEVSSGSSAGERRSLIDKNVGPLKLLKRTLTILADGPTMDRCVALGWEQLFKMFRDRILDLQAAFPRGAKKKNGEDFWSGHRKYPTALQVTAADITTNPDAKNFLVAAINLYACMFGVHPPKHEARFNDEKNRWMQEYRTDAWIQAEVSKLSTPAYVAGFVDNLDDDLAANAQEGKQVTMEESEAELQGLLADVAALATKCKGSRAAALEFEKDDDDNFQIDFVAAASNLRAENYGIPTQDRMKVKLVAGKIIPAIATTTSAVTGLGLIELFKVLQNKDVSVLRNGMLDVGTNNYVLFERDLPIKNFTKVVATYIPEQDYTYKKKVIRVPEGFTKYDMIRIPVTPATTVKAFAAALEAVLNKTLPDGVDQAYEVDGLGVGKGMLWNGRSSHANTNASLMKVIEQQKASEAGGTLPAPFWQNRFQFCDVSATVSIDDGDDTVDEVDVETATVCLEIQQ

[3] = target: AMP-activated protein kinase, AMPK (Homo sapiens) (UniProt P54646+O43741+P54619+Q9UGJ0+Q9Y478+Q13131+Q9UGI9); assay: AMP-dependent Kinase enzyme assay. An in vitro enzyme assay that detects ADP turnover that is directly proportional to AMPK activity. This uses naive AMPK that is activated during the assay with MK-8722; type: functional; settings: 30 µM
[4] = target: Sialic acid-binding Ig-like lectin 9 (Homo sapiens) (UniProt Q9Y336); assay: Hs-Siglec9 ALPHAscreen SOP 20170721; settings: 10 µM
Trypanosoma cruzi = assay: Trypanosoma cruzi phosphomannomutase and mannose-1-phosphate guanylyltransferase assay; type: functional; settings: 10 µM
[5] = target: T2, Arginase-2, mitochondrial (Homo sapiens) (UniProt P78540); assay: in vitro enzyme assay to detect the production of urea directly proportional to the activity of Arginase II; type: functional; settings: 33.3 µM; note: in the data most compounds retested in dose-response had high values
T2 sequence (whole entry): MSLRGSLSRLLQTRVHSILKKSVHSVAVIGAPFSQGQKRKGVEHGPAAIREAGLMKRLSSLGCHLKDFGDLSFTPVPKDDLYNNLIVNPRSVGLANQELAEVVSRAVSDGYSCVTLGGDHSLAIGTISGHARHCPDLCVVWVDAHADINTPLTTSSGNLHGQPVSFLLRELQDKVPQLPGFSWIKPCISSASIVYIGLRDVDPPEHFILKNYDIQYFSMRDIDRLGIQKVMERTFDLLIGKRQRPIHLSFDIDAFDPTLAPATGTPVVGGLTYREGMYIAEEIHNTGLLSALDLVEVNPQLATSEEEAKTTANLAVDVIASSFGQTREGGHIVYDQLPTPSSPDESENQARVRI

[6] = target: T3, Proteasome subunit beta (Trypanosoma cruzi) (UniProt O96673); assay: Trypanosoma cruzi proteasome chymotrypsin-like activity (TcProtChymo) assay.; note: in the data most compounds retested in dose-response had high values; type: functional; settings: 9.37 µM
T3 sequence (whole entry): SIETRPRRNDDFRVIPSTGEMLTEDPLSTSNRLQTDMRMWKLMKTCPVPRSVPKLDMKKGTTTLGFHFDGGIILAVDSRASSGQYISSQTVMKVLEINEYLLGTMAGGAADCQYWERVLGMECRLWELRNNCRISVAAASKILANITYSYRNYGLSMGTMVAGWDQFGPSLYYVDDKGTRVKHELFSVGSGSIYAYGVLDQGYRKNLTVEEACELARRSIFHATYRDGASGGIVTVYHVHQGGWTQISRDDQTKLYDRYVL

Homo sapiens = species: Homo sapiens; assay: To identify inhibition of the IFN signalling (Jak-Stat) pathway via expression of an eGFP reporter gene under the control of an IFN-stimulated response element (ISRE) containing MxA promoter.; type: functional; settings: 30 µM
[7] = target: T4, Tyrosyl-tRNA synthetase, putative (Trypanosoma cruzi (strain CL Brener)) (UniProt Q4DSP6); assay: Trypanosoma cruzi tyrosyl tRNA synthetase (TcYRS) _High Tyrosine SOP; type: functional; settings: 30 µM; note: in the data most compounds retested in dose-response had high values
T4 sequence (whole entry): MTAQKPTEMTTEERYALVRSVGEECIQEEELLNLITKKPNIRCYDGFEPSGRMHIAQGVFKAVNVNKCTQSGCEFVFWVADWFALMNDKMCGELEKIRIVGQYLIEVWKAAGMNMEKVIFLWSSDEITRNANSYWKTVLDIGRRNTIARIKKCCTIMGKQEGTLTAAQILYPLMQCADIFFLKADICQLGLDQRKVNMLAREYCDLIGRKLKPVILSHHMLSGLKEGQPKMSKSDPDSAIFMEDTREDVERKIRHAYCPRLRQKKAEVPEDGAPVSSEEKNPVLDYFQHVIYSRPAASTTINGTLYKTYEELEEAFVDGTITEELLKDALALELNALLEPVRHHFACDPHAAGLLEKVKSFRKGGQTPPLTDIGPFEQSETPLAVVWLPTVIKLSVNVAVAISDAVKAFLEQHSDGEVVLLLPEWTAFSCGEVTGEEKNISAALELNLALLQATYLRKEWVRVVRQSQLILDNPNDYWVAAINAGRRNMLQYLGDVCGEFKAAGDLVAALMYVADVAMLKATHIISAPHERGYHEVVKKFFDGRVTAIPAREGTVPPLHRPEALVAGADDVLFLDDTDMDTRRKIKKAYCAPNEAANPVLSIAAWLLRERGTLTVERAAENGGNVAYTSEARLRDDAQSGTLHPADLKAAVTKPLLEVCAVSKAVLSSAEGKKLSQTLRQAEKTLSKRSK

[8] = target: T4, Tyrosyl-tRNA synthetase, putative (Trypanosoma cruzi (strain CL Brener)); assay: Trypanosoma cruzi tyrosyl tRNA synthetase (TcYRS) SOP; type: functional; settings: 30 µM
[9] = target: Chromo domain-containing protein 1 (Saccharomyces cerevisiae (strain ATCC 204508 / S288c) (Baker's yeast)) (UniProt P32657); assay: ScCHD-1 Enzyme Inhibition Assay; type: functional; settings: 30 µM; note: in the data most compounds retested in dose-response had high values
Sequence of Chromo domain-containing protein 1 (Saccharomyces cerevisiae (strain ATCC 204508 / S288c) (Baker's yeast)) (P32657 whole entry, the tested form may be a part): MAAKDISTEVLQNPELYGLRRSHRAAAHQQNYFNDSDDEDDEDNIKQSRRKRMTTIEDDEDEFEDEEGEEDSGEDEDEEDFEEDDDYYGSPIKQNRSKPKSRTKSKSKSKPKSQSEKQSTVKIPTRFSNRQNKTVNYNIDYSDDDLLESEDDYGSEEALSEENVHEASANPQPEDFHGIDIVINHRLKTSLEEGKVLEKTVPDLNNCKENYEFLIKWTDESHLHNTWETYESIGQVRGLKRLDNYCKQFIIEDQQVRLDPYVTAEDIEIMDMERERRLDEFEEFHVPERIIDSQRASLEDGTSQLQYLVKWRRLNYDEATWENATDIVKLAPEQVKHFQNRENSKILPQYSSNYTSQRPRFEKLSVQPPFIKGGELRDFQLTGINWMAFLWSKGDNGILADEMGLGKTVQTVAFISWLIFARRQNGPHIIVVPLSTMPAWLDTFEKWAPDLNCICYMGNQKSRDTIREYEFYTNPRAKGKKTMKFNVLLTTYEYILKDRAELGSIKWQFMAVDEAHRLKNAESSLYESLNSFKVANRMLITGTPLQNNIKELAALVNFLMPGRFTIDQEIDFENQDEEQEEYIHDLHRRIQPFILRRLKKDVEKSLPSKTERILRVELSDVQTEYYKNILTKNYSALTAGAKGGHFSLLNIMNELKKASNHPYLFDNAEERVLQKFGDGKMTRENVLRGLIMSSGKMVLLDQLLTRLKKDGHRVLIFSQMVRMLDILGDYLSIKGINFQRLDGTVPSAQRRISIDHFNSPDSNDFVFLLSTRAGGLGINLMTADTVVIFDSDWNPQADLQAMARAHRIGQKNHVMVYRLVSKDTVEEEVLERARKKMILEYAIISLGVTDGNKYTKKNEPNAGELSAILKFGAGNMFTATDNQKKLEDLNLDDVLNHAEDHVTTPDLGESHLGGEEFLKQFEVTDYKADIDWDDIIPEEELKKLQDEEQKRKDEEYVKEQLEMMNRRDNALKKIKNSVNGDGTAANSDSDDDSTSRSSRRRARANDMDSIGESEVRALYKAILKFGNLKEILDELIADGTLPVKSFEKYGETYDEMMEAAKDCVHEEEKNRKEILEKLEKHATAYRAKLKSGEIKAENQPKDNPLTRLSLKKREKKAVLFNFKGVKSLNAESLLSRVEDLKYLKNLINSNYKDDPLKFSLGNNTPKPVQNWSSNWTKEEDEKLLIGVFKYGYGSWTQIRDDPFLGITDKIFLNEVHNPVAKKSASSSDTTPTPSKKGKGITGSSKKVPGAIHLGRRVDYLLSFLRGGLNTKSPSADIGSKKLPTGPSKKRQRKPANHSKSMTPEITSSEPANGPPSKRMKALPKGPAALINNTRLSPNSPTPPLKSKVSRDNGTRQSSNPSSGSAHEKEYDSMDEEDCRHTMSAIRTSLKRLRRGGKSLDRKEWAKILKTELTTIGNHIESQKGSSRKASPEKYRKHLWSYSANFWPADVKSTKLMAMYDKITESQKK

Sequence of Protein translocase subunit SecA (Escherichia coli (strain K12)) (P10408 whole entry): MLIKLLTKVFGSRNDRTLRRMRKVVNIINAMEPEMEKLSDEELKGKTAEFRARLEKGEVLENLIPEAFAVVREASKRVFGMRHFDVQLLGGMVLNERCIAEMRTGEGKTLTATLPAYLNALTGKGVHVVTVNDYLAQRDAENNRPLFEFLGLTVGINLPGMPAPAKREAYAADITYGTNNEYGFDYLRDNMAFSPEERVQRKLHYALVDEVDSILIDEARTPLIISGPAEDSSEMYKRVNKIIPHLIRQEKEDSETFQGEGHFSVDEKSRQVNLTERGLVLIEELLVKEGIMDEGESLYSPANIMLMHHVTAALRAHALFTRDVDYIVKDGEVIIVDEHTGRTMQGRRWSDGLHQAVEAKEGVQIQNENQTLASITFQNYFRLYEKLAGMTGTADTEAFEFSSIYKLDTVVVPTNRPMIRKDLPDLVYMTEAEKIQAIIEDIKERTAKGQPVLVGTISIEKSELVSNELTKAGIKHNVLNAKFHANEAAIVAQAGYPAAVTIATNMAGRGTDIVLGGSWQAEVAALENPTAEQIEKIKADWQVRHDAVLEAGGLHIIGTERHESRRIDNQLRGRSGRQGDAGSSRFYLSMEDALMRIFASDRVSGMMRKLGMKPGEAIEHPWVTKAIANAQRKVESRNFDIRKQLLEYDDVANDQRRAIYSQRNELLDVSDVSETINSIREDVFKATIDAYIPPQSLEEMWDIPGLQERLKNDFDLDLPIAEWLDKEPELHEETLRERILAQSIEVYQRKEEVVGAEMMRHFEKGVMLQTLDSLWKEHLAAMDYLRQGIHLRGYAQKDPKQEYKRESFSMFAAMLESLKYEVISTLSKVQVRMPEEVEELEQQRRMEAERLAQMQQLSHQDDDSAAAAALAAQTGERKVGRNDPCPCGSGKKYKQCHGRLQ
Sequence of Sialic acid-binding Ig-like lectin 9 (Homo sapiens) (Q9Y336 whole entry): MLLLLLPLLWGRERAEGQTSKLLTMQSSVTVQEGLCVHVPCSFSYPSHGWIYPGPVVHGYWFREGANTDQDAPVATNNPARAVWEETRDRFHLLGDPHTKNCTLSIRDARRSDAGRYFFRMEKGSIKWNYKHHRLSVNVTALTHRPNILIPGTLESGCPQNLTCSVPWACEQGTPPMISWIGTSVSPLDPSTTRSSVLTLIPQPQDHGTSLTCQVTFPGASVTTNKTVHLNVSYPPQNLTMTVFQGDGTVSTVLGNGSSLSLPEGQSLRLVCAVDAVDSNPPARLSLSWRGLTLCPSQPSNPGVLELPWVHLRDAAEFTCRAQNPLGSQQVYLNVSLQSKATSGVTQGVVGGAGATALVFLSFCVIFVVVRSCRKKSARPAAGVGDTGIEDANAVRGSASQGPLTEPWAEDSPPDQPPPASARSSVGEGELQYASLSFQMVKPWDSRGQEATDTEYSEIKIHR

Compound | Percent Effect [1] [%] | Percent Effect [2] [%] | Percent Effect [3] [%] | Percent Effect [4] [%] | Percent Effect (Trypanosoma cruzi) [%] | Percent Effect [5] [%] | Percent Effect [6] [%] | Percent Effect (Homo sapiens) [%] | Percent Effect [7] [%] | Percent Effect [8] [%] | Percent Effect [9] [%]
Cc1nn(C)c(C)c1NC(=O)CN1CCc2c(nc(C3CC3)n2C)C1 | 0.84 | -5.41 | 0.981 | 13.1 | 6.76 | -5.71 | 4.14 | 1.97 | -0.529 | 7.32 | -8.76
Cc1noc(C)c1CN1CCN(CC2CC2)c2ncccc2C1 | -0.988 | 5.33 | -0.194 | -3.6 | -5.71 | 3.5 | 4.49 | 23 | 4.25 | 8.97 | -3.22
CC(C)C(C(=O)N1CCC(N(C)c2cccnn2)CC1)n1cncn1 (configuration not stated) | -2.45 | 0 | -10.6 | 4.35 | -3.49 | 4.01 | 9.01 | 11.7 | -0.493 | 1.24 | 6.08
Cc1cc(C(=O)N2CCCCC2C)ccc1NCCCO (configuration not stated) | -2.03 | -2.6 | 3.91 | 5.61 | -3 | 0.712 | 4.73 | -4.27 | 3.88 | 7.32 | -0.238
c1cc2n(n1)CC(CNCc1ccc(OC3CCCCC3)nc1)CN2 (configuration not stated) | -2.12 | 18.2 | 1.34 | 5.86 | 7.49 | -1.78 | 5.41 | -2.37 | 9.71 | 21.9 | -7.9
Cc1ncc(CNC(=O)c2nn(C)c3c2CS(=O)(=O)CC3)s1 | -3.9 | 9.33 | 3.53 | 5.84 | 3.73 | -6.16 | 13.3 | 4.95 | 9.52 | 12.8 | -9.87
CCCN1CCC(NC(=O)NCCc2nc(CC)c(C)s2)CC1 | -5.41 | 5.41 | -6.84 | 24.7 | 4.1 | 33.3 | 8.54 | -11.4 | 9.9 | 13.4 | -9.25
O=C(c1ccoc1)N1CCCn2cnc(COCC3CC3)c2C1 | -3.46 | 13.5 | 6.15 | -4.88 | 1.07 | 9.24 | 22.1 | 0.302 | 2.16 | 15.4 | -0.464
Cc1nn(C)c(C)c1C1CCCN1C(=O)c1ccc(Cl)o1 (configuration not stated) | -4.75 | 2.7 | 0.29 | -6.5 | 4.88 | -3.33 | 1.27 | 5.89 | 4.95 | -6.1 | 1.72
CN(C)C(=O)N1C[C@@H]2CC[C@H](C1)N(C(=O)CCCn1cncn1)C2 | -2.38 | 2.7 | 0.473 | 0.611 | 1.74 | 1.43 | 19 | -5.66 | 8.99 | 21.9 | -3.6
CCn1c(C)nnc1CN(C)C1CCN(CCCOC)C1 (configuration not stated) | -1.09 | 18.2 | -9.12 | 4.71 | 3.82 | 6.11 | 11.7 | -2.93 | 7.62 | 25.9 | -10.1
CCCS(=O)(=O)N1CCN(c2cc(-n3nc(C)cc3C)nc(C)n2)CC1 | -2.23 | 0 | -0.103 | 1.6 | 7.57 | 2.76 | 10.7 | -11 | 2.15 | -3.7 | -4.3
Cn1cnc2c1C(COCc1ccccc1)N(Cc1ccncc1)CC2 (configuration not stated) | -1.94 | 2.67 | -0.486 | 11.9 | -1.16 | -25.6 | 7.69 | -15.2 | 3.12 | 10 | -6.37
CS(=O)(=O)NCC(=O)N1CCCC1c1noc(C2CC2)n1 (configuration not stated) | -3.88 | 16 | -6.02 | 25.8 | 4.19 | 41.1 | 5.58 | 0.475 | 4.92 | 13.6 | -6.99
CCOc1ccnc(N2CCN(C(=O)c3cc(Cl)c[nH]3)CC2)n1 | -4.52 | 12.7 | 0.626 | 5.17 | 1.98 | 0.38 | 2.54 | 0.798 | 9.36 | 21.5 | -5.03
N#CCCN(C(=O)CN1CCCC1C1CCCCC1)c1ccccc1 (configuration not stated) | -2.43 | 0 | -4.92 | 3.65 | -1.56 | 2.5 | 15.1 | 17.1 | 12.9 | 8.54 | 0.924
Cc1ncnc2c1CCN(Cc1ccc3c(c1)OCO3)CC2 | -2.54 | 13.7 | -1.53 | 8.83 | 3.97 | 1.2 | 6.08 | -10.2 | 3.12 | 11.1 | -2.7
CN(CC(=O)N1CCC(C(O)c2ccccc2)CC1)c1cnccn1 (configuration not stated) | -0.515 | 10.8 | -0.406 | 9.65 | -0.279 | -2.77 | 8.62 | 13.4 | 5.94 | 23.2 | -7.9
CN1C(=O)C(C)(C)COc2cc(NS(=O)(=O)Cc3ccccc3)ccc21 | -1.91 | 16.4 | -12.8 | -8.62 | 3.72 | -2.73 | 15.6 | 57.7 | 7.53 | 12.5 | -6.62
c1cncc(-c2nccc(CN3CCCC3)n2)c1 | -0.958 | 6.76 | 11.4 | -5.74 | 2.37 | -22 | 19.5 | -2.71 | 9.68 | 14.3 | -16.2
COCCCNC(=O)CCn1nc(C)c2ccccc21 | -3.61 | 6.67 | 0.569 | 3.25 | -6.09 | -6.16 | 15 | 2.4 | 3.17 | 2.56 | -8.28
CC(C)Cc1cc(C(=O)NCc2nnc[nH]2)[nH]n1 | -3.85 | 7.89 | 11.2 | 7.63 | -3.02 | -4.73 | 13.1 | -0.467 | 1.06 | -2.6 | -1.14
